Experiment [1] in a line: SU-DIPG-VI glioma cell viability, MIPE4.0 library, CellTiter-Glo luminescence, qHTS (AID 1347066; cut-off not given, nearly all actives have AC50 up to about 30 µM;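 further: cells exposed to compound for 48 hours before readout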). The following applies: CellTiter-Glo ATP luminescence. For orientation: ATP-based viability assays read luminescence as a measure of living cells.
The nature of experiment [2]: JHH-DIPG-1 glioma cell viability, MIPE5.0 library, CellTiter-Glo luminescence, qHTS (AID 1347067; cut-off not given, nearly all actives have AC50 up to about 26 µM;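 further: cells exposed to compound for 48 hours before readout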). The note with it: JHH-DIPG-1 glioma viability, CellTiter-Glo ATP luminescence.
The nature of experiment [3]: sensitizers of A549 cells to miR-34 induction, primary screen, imaging, A549 dox-inducible miR-34, nuclei and caspase counts (AID 1347080;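 active means compounds whose cell count with miR-34 switched on is under 0.7 times the count with it off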). The following applies: A549 miR-34 inducible, Hoechst nuclei count, 48 h.
A short description of experiment [4]: modifiers of HSF1 nuclear foci, imaging, Selleck Cancer Library (AID 1347162; in the data active means plate-normalised HSF1 focus index below about 0.46). The note with it: human cells, at 10 µM; SSMD: measured here: HSF1 foci SSMD mean; cell count: measured here: cell number; plate-normalised HSF1 focus index: stronger effect = lower value.
A short description of experiment [5]: survival rescue of mitochondrial mutant cells in low glucose, primary screen, MELAS cybrids, Rieske KO mouse fibroblasts, CellTiter-Glo (AID 1508586;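 active means mean z-score across replicates of 1.96 or higher in either the MELAS or the Rieske mutant cell line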;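 further: z relative to plate mean and SD of compound and empty wells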).
Experiment [6] in a line: ovarian cancer cell viability with rucaparib, profiling panel, oncology-focused library, rucaparib conditional (AID 1508598). The following applies: patient-derived ovarian cancer cells, CellTiter-Glo viability, 144 h, stronger effect = lower value.
The target of experiment [7] is NAD(+) hydrolase SARM1 (Homo sapiens) (UniProt Q6SZW1). The experiment can be described thus: SARM1 TIR NADase inhibitors, cell lysate, NAD-Glo luminescence (AID 1508614;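 active means compound whose remaining NAD level is above about 45 nM, limit read from the data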). The note with it: SAM-TIR HEK293T lysate NADase, at 1 µM, stronger effect = higher value.
Experiment [8] in a line: viability rescue of complex I mutant cybrids, primary screen, cell-based, galactose medium, ATP luminescence (AID 1645843;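 active means z-score of at least 1.8 in each of two replicates, scored against plate mean and spread of sample wells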;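 further: positive z means more ATP and so rescue of galactose-driven cybrid death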). The note with it: complex I mutant cybrid cells, 72 h, stronger effect = higher value.
The nature of experiment [9]: viability loss in pontine glioma line – cell-based, SU-DIPG-XXV, MIPE5.0, CellTiter-Glo, qHTS, dose response (AID 1347065; cut-off not given, nearly all actives have AC50 up to about 26 µM;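 further: cells exposed to compound for 48 hours before ATP readout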). The note with it: CellTiter-Glo ATP luminescence.
Experiment [10] concerns the target Mitogen-activated protein kinase 7 (Homo sapiens) (UniProt Q13164). Kind of experiment: ERK5 transactivation activators in reporter cells, primary screen, cell-based, HTS (AID 1508626;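 active means luciferase signal above three times the same-plate solvent-only control wells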;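 further: luciferase driven by Gal4-ERK5 fusion binding five Gal4 sites before minimal TATA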). The following applies: HeLa Gal4-ERK5 transactivation, 18 h, at 5 µM, stronger effect = higher value.
Experiment [11] can be described thus: SU-DIPG-XXV glioma cell viability, MIPE5.0 library, qHTS (AID 1347068; cut-off not given, nearly all actives have IC50 up to about 30 µM). On the technique in general: Quantitative high-throughput screening tests each substance at several concentrations.
The nature of experiment [12]: phospholipid biosynthesis inhibitors in animal cells, primary screen, cell-based, LOPAC library, screen 4 (AID 1347384; call rule not given here). The following applies: phospholipid biosynthesis inhibition screen, at 10 µM.
The mark [13] stands for this setting: stronger effect = lower value, cell number ratio, induced over uninduced.
[14] abbreviates: measured here: relative caspase fold change +Dox/-Dox.
[15] abbreviates: measured here: total cells with miR-34 induction, stronger effect = lower value.
Setting [16] is: measured here: total cells without miR-34 induction.
[17] abbreviates: MELAS cybrid survival, CellTiter-Glo 48 h, stronger effect = higher value.
Where [18] appears, read: Rieske KO mouse fibroblast survival, CellTiter-Glo 72 h.

Where “and” joins values, the source holds several entries; their conditions need not be identical. Equal entries are not always repeated. Records with an inconclusive call do not appear. Calls of active or inactive are those of the source.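 How the source made its calls, unless noted: active means normalized viability below 100% at a tested concentration; inactive means the rest.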

Chain of NAD(+) hydrolase SARM1 (Homo sapiens) (Q6SZW1 whole entry, looked up): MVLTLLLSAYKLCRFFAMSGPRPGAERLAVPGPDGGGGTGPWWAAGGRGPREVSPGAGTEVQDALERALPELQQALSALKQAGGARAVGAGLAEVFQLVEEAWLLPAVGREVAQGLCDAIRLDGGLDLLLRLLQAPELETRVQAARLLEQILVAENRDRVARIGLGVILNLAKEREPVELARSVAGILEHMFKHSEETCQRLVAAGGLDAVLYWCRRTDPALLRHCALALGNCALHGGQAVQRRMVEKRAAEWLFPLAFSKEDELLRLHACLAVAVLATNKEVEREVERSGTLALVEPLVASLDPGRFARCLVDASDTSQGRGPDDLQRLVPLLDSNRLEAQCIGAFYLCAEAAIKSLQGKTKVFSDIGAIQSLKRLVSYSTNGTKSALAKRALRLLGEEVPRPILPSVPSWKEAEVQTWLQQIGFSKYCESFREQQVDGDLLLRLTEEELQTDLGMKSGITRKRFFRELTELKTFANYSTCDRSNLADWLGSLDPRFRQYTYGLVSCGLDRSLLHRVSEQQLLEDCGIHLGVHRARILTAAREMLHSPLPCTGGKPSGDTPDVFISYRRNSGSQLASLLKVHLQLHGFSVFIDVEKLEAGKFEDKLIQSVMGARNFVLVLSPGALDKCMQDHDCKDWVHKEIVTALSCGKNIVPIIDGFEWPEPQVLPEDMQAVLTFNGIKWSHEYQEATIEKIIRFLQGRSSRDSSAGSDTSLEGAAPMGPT
Chain of Mitogen-activated protein kinase 7 (Homo sapiens) (Q13164 whole entry, looked up, the tested form may be a part): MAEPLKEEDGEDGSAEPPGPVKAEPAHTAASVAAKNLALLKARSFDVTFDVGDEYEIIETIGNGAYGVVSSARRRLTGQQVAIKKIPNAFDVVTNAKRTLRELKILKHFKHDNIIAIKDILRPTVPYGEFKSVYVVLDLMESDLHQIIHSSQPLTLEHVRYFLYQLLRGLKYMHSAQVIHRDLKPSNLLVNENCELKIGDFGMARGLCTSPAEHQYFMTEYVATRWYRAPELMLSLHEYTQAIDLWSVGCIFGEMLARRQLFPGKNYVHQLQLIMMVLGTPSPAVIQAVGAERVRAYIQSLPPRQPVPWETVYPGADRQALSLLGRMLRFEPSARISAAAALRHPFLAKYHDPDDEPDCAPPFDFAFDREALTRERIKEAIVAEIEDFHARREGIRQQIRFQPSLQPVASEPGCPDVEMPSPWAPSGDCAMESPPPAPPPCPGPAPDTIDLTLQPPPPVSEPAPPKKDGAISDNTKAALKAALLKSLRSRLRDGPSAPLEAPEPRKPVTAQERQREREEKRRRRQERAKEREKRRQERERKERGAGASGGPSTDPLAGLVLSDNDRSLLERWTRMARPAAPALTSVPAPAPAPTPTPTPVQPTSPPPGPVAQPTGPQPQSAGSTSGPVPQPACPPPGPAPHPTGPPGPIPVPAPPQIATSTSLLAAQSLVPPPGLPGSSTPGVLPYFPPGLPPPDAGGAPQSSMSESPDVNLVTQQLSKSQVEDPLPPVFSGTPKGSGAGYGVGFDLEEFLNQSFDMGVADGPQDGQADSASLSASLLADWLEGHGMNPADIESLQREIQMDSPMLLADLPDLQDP

Regarding `CCc1c2c(nc3ccc(OC(=O)N4CCC(N5CCCCC5)CC4)cc13)-c1cc3c(c(=O)n1C2)COC(=O)[C@]3(O)CC`, the compound was called inactive in experiment [1]. For the same compound, the AC50 (as a rule, the concentration at which the activity in the assay is half-maximal) in experiment [2] was 23.5 µM (active). For the same compound, the fold change in experiment [3] (setting [13]) was 0.732 (inactive) and 1.02 (inactive) and 1.1 (inactive); in experiment [3] (setting [14]), 1.79 and 1.27 and 1.62. For the same compound, the cell count in [3] (setting [15]) was 1660 and 2170 and 2350; in experiment [3] (setting [16]), 2270 and 2120 and 2140; in experiment [4], 7510. Further, in experiment [4], the SSMD is -0.515. For the same compound, in experiment [4], the plate-normalised HSF1 focus index was 0.983 (inactive). The z-score is -0.914 (inactive) and -2.14 (inactive) in experiment [5] (setting [17]); -0.882 and -1.55 in experiment [5] (setting [18]); -1.4 (inactive) and -0.58 (inactive) in experiment [8]. The viability (usually a read-out of living cells in per cent, often relative to untreated cells) in [6] (at 0.000305 µM, OCI-C5x cells, with rucaparib 10 µM, 100% = cells with rucaparib alone) is 118% (inactive); in [6] (at 0.000305 µM, OCI-C5x cells, without rucaparib), 117% (inactive); in experiment [6] (at 0.000305 µM, OCI-P5x cells, with rucaparib 20 µM, 100% = cells with rucaparib alone) it was 102% (inactive); in experiment [6] (at 0.000305 µM, OCI-P5x cells, without rucaparib) it was 105% (inactive); in [6] (at 0.00122 µM, OCI-C5x cells, with rucaparib 10 µM, 100% = cells with rucaparib alone) it was 121% (inactive); in experiment [6] (at 0.00122 µM, OCI-C5x cells, without rucaparib), 124% (inactive). Besides, the viability in experiment [6] (at 0.00122 µM, OCI-P5x cells, with rucaparib 20 µM, 100% = cells with rucaparib alone) is 104% (inactive); in experiment [6] (at 0.00122 µM, OCI-P5x cells, without rucaparib), 105% (inactive); in experiment [6] (at 0.00488 µM, OCI-C5x cells, with rucaparib 10 µM, 100% = cells with rucaparib alone) it was 107% (inactive); in experiment [6] (at 0.00488 µM, OCI-C5x cells, without rucaparib), 112% (inactive); in [6] (at 0.00488 µM, OCI-P5x cells, with rucaparib 20 µM, 100% = cells with rucaparib alone), 108% (inactive); in [6] (at 0.00488 µM, OCI-P5x cells, without rucaparib), 106% (inactive). Further, the viability in experiment [6] (at 0.0195 µM, OCI-C5x cells, with rucaparib 10 µM, 100% = cells with rucaparib alone) was 115% (inactive); in [6] (at 0.0195 µM, OCI-C5x cells, without rucaparib), 124% (inactive); in [6] (at 0.0195 µM, OCI-P5x cells, with rucaparib 20 µM, 100% = cells with rucaparib alone), 101% (inactive); in experiment [6] (at 0.0195 µM, OCI-P5x cells, without rucaparib), 105% (inactive); in [6] (at 0.0781 µM, OCI-C5x cells, with rucaparib 10 µM, 100% = cells with rucaparib alone), 115% (inactive); in [6] (at 0.0781 µM, OCI-C5x cells, without rucaparib) it was 109% (inactive). Further, the viability in [6] (at 0.0781 µM, OCI-P5x cells, with rucaparib 20 µM, 100% = cells with rucaparib alone) was 89.3% (active); in experiment [6] (at 0.0781 µM, OCI-P5x cells, without rucaparib) it was 102% (inactive); in experiment [6] (at 0.313 µM, OCI-C5x cells, with rucaparib 10 µM, 100% = cells with rucaparib alone), 94% (active); in [6] (at 0.313 µM, OCI-C5x cells, without rucaparib), 106% (inactive); in experiment [6] (at 0.313 µM, OCI-P5x cells, with rucaparib 20 µM, 100% = cells with rucaparib alone), 81.1% (active); in experiment [6] (at 0.313 µM, OCI-P5x cells, without rucaparib) it was 89.6% (active). Besides, the viability in experiment [6] (at 1.25 µM, OCI-C5x cells, with rucaparib 10 µM, 100% = cells with rucaparib alone) is 70.2% (active); in experiment [6] (at 1.25 µM, OCI-C5x cells, without rucaparib), 87% (active); in experiment [6] (at 1.25 µM, OCI-P5x cells, with rucaparib 20 µM, 100% = cells with rucaparib alone) it was 64.9% (active); in experiment [6] (at 1.25 µM, OCI-P5x cells, without rucaparib), 57.1% (active); in [6] (at 5 µM, OCI-C5x cells, with rucaparib 10 µM, 100% = cells with rucaparib alone), 50.5% (active); in [6] (at 5 µM, OCI-C5x cells, without rucaparib), 36.9% (active). The viability in experiment [6] (at 5 µM, OCI-P5x cells, with rucaparib 20 µM, 100% = cells with rucaparib alone) is 34.4% (active); in [6] (at 5 µM, OCI-P5x cells, without rucaparib), 21.1% (active). Moreover, the remaining NAD in experiment [7] was 10 nM (inactive).
As for `C1CCC(C(CC2CCCCN2)C2CCCCC2)CC1` (centres undefined), the AC50 in experiment [9] was 10.5 µM (active); in [2] it was 8.33 µM (active). Also, the fold change in [3] (setting [13]) is 0.746 (inactive) and 0.859 (inactive); in experiment [3] (setting [14]), 0.891 and 3.18. Besides, the cell count in experiment [3] (setting [15]) is 5600 and 9890; in experiment [3] (setting [16]), 7500 and 11500. Moreover, the z-score in experiment [5] (setting [17]) is -1.07 (inactive); in experiment [5] (setting [18]), 0.712. Moreover, the remaining NAD in experiment [7] is 10 nM (inactive). Moreover, the luciferase signal in experiment [10] is 140 AU (inactive).
For `CNC[C@H](O)[C@@H](O)[C@H](O)[C@H](O)CO`, the compound was classed as inactive in [1], in experiment [2] and in experiment [11]. In addition, the values for the fold change in [3] (setting [13]) and in experiment [3] (setting [14]) were 0.909 (inactive) and 1.1, respectively. The cell count was determined as 9480 in experiment [3] (setting [15]) and 10400 in [3] (setting [16]). The z-score in experiment [5] (setting [17]) is 0.108 (inactive) and -0.495 (inactive); in [5] (setting [18]) it was -0.764 and -1.1; in experiment [8] it was 0.835 (inactive). For the same compound, in experiment [7], the remaining NAD was 10 nM (inactive).
On to `CN1CCC(=C2c3ccccc3C=Cc3ccccc32)CC1`, for which the outcome in [1], in [2], in experiment [11] and in experiment [12] was inactive. For the same compound, the z-score in experiment [5] (setting [17]) was -0.307 (inactive) and -0.043 (inactive) and -1.41 (inactive); in [5] (setting [18]), -0.028 and 0.523 and -1.01. Besides, in experiment [7], the remaining NAD was 10 nM (inactive). Besides, the luciferase signal in experiment [10] was 20 AU (inactive).

Values taken from PubChem BioAssay.
